According to the supplement of paper PMC10849652:
Targets with a hit are over-represented here; the source holds about 8,800 in all. About 0.5% of all pairs of compound and target were hits. Unmarked numbers belong to inactive results.

Compound: CCCS(=O)(=O)Nc1ccc(F)c(C(=O)c2c[nH]c3ncc(-c4ccc(Cl)cc4)cc23)c1F [vemurafenib]
Assay: log2 fold change, soluble protein after heating vs DMSO (PISA); higher = thermal stabilisation; K562 lysate, 10 uM; active = over 0.2 and 3.5 SD of the protein, either way, in both replicates (recomputed)
Summary of the method: (§1)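 The values are log-two fold changes in thermal stability compared with solvent controls and come from duplicates. They were obtained by TMTpro 16plex LC-MS/MS, with channel sums equalised, on the supernatant after 21,000xg for 90 min. That supernatant came from crude K562 extract at 1 mg/mL protein treated with 10 μM compound for 30 min, heated for 3 min across 48°C-58°C, pooled and brought to 0.5% NP-40 at 4°C.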

UniProt Q8NI60, sequence (Q8NI60 whole entry, looked up): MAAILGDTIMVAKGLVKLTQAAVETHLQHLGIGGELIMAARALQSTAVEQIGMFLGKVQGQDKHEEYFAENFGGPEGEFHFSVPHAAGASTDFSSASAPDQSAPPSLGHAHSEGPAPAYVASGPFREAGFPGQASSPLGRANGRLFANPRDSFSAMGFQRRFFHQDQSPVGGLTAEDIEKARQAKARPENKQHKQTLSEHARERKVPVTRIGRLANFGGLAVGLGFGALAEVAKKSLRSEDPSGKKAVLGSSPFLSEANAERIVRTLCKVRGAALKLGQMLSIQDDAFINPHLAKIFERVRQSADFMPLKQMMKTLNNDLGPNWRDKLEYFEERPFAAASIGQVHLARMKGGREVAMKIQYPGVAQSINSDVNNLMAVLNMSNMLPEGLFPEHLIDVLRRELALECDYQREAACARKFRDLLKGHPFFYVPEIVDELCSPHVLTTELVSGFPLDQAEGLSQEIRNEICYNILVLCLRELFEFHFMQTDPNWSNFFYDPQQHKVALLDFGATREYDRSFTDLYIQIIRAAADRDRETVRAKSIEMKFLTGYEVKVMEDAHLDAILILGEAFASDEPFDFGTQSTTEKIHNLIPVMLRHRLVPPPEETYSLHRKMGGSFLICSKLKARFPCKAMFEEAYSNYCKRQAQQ
UniProt P48729, sequence (P48729 whole entry, looked up): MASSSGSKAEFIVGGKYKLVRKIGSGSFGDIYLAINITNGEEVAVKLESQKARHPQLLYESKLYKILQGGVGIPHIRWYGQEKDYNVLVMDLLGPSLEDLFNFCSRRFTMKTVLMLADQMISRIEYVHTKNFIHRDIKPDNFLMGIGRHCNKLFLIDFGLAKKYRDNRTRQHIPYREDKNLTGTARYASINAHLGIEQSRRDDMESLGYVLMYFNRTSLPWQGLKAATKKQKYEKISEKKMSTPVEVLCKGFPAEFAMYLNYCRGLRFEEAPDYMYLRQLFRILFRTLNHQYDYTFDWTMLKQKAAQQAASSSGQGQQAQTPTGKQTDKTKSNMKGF
UniProt O75208, sequence (O75208 whole entry, looked up): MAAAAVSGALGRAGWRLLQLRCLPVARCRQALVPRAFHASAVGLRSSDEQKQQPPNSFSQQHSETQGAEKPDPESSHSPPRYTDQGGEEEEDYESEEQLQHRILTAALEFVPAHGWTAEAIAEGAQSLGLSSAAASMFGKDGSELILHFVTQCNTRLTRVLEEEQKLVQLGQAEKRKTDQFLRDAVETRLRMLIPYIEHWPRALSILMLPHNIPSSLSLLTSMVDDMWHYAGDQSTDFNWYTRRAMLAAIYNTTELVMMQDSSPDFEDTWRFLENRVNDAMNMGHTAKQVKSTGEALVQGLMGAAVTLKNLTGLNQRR
UniProt P39880, sequence (P39880 whole entry, looked up): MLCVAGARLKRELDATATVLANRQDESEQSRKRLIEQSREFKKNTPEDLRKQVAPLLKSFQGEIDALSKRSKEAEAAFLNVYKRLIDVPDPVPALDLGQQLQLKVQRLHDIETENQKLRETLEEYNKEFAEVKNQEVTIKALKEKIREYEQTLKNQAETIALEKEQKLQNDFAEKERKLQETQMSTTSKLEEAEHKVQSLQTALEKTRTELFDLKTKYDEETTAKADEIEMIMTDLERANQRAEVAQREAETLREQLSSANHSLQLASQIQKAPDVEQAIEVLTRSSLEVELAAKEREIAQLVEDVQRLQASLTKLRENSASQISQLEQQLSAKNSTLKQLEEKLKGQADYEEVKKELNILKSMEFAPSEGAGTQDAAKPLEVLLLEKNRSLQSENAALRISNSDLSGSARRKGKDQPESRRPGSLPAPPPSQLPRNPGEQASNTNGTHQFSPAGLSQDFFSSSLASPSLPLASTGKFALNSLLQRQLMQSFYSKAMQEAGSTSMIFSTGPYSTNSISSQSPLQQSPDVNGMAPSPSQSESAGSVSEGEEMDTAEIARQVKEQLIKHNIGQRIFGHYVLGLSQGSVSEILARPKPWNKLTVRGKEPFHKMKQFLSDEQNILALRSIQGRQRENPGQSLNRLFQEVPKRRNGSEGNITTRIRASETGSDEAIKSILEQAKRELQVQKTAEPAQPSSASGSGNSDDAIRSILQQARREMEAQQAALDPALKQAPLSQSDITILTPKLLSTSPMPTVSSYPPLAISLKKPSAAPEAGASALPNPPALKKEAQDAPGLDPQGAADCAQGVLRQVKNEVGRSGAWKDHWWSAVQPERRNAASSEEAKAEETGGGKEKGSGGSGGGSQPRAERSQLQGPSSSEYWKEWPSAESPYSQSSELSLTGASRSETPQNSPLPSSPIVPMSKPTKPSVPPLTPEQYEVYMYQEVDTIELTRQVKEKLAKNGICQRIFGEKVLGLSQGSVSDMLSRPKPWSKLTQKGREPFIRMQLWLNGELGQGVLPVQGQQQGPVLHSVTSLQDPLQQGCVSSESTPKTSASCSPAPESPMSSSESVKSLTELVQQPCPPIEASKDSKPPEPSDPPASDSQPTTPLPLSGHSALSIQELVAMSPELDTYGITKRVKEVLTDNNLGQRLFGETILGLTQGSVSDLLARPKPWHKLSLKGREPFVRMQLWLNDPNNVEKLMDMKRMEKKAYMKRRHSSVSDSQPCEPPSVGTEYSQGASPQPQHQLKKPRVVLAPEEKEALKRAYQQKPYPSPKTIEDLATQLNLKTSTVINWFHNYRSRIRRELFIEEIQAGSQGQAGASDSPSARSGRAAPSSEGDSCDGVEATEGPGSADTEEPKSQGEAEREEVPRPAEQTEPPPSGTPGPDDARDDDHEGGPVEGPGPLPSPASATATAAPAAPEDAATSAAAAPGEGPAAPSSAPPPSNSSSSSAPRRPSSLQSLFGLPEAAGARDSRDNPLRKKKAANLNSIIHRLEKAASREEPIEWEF
UniProt Q92466, sequence (Q92466 whole entry, looked up): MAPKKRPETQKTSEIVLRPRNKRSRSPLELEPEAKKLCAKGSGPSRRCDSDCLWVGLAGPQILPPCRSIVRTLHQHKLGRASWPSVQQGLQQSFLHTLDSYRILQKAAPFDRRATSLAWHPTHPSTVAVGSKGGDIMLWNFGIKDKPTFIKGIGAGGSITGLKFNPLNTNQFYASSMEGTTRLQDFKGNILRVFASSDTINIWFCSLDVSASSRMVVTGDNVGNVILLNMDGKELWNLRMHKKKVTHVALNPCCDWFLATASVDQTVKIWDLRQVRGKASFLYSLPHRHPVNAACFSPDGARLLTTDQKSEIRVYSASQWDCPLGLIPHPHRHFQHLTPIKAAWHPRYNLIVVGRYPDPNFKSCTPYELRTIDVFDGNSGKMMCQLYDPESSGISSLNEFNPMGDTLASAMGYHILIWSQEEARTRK
UniProt O95628, sequence (O95628 whole entry, looked up): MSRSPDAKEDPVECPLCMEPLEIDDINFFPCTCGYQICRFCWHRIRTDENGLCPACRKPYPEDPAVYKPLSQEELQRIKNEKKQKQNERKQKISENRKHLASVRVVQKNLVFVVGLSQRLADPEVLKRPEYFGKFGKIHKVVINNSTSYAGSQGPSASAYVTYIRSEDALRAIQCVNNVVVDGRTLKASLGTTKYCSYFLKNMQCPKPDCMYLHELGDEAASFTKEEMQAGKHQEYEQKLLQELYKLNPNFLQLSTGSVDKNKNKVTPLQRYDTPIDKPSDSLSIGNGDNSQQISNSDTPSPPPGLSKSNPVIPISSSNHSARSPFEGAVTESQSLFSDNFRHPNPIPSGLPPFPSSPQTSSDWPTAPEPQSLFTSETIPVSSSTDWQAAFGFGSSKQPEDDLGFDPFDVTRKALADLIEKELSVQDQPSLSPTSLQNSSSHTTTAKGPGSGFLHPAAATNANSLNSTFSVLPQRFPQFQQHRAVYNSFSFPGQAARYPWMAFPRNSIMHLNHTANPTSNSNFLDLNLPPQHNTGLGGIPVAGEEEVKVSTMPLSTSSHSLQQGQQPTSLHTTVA
UniProt Q9H4E7, sequence (Q9H4E7 whole entry, looked up): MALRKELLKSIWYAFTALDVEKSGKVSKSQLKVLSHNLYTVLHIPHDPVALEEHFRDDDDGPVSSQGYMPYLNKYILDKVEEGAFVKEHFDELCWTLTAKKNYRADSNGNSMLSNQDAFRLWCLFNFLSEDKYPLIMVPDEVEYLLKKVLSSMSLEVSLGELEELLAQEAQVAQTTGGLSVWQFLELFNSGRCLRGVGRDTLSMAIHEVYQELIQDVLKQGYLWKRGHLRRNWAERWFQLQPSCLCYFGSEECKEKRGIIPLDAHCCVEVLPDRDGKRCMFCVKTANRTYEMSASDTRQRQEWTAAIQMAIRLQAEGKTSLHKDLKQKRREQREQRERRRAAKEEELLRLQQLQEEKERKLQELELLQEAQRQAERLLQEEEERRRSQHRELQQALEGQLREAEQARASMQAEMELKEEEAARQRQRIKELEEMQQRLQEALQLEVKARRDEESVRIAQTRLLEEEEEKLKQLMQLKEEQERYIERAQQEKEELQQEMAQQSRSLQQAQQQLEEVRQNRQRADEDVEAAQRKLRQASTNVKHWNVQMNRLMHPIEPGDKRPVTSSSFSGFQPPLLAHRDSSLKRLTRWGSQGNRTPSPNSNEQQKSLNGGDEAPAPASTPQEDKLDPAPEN
UniProt Q9Y6M4, sequence (Q9Y6M4 whole entry, looked up): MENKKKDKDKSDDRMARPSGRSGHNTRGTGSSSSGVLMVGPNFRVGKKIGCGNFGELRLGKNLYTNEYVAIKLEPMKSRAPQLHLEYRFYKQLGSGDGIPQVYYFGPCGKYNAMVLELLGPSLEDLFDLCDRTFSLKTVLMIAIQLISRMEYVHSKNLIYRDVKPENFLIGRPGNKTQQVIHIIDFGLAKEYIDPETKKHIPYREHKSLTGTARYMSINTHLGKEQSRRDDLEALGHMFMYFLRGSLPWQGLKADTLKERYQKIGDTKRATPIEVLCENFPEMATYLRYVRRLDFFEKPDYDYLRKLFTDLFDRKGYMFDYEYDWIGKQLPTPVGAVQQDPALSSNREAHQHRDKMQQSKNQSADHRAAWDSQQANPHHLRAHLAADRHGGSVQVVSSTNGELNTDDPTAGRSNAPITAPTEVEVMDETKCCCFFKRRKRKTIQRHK
UniProt P61024, sequence (P61024 whole entry, looked up): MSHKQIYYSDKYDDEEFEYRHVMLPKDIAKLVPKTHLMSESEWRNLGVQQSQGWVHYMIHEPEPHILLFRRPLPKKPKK

Row | Target | log2 fold change
1 | DHFR (UniProt P00374) | -0.047
2 | COG4 (UniProt Q9H9E3) | 0.018
3 | COASY isoform 2 (UniProt Q13057) | 0.076
4 | DDX4 (UniProt Q9NQI0) | -0.044
5 | COG5 isoform 2 (UniProt Q9UP83) | 0.001
6 | COX7B (UniProt P24311) | 0.014
7 | CSNK1A1 (UniProt P48729) | -0.044
8 | DLG3 isoform 2 (UniProt Q92796) | 0.109
9 | CUX1 isoform 2 (UniProt Q13948) | 0.013
10 | DCTN1 isoform 4 (UniProt Q14203) | 0.07
11 | DDAH1 (UniProt O94760) | 0.054
12 | CSNK1G3 (UniProt Q9Y6M4) | -0.004
13 | CUX1 isoform 3 (UniProt P39880) | 0.059
14 | CINP isoform 3 (UniProt Q9BW66) | -0.071
15 | CNNM2 (UniProt Q9H8M5) | 0.025
16 | CNTN4 (UniProt Q8IWV2) | 0.237
17 | DNAJC24 (UniProt Q6P3W2) | 0.141
18 | DNAH10 (UniProt Q8IVF4) | 0.067

Row | Target | log2 fold change
19 | COQ8A (UniProt Q8NI60) | 0.036
20 | CNOT4 isoform 9 (UniProt O95628) | 0.027
21 | CKS1B (UniProt P61024) | -0.047
22 | DDB2 (UniProt Q92466) | -0.073
23 | DIAPH1 (UniProt O60610) | -0.002
24 | COQ9 (UniProt O75208) | -0.023
25 | DPY19L3 (UniProt Q6ZPD9) | 0.258
26 | CSNK1D (UniProt P48730) | -0.04
27 | DENND1B (UniProt Q6P3S1) | 0.128
28 | DOCK10 (UniProt Q96BY6) | 0.095
29 | DEF6 (UniProt Q9H4E7) | -0.004
30 | CNIH4 (UniProt Q9P003) | 0.217
31 | CLCN3 (UniProt P51790) | -0.096
32 | DIAPH1 (UniProt H9KV28) | 0.098
33 | CUEDC2 (UniProt Q9H467) | 0.06
34 | DNAH5 (UniProt Q8TE73) | 0.007
35 | CLASP2 (UniProt O75122) | 0.241

Compound: CCCS(=O)(=O)Nc1ccc(F)c(C(=O)c2c[nH]c3ncc(Cl)cc23)c1F
Assay: as above
Summary of the method: as §1

Row | Target | log2 fold change
36 | DHFR (UniProt P00374) | 0.206 (active)
37 | COG4 (UniProt Q9H9E3) | 0.047
38 | COASY isoform 2 (UniProt Q13057) | 0.017
39 | DDX4 (UniProt Q9NQI0) | -0.015
40 | COG5 isoform 2 (UniProt Q9UP83) | 0.06
41 | COX7B (UniProt P24311) | -0.047
42 | CSNK1A1 (UniProt P48729) | 0.017
43 | DLG3 isoform 2 (UniProt Q92796) | 0.005
44 | CUX1 isoform 2 (UniProt Q13948) | 0.084
45 | DCTN1 isoform 4 (UniProt Q14203) | 0.089
46 | DDAH1 (UniProt O94760) | 0.071
47 | CSNK1G3 (UniProt Q9Y6M4) | -0.053
48 | CUX1 isoform 3 (UniProt P39880) | -0.012
49 | CINP isoform 3 (UniProt Q9BW66) | 0.01
50 | CNNM2 (UniProt Q9H8M5) | 0.024
51 | CNTN4 (UniProt Q8IWV2) | 0.12
52 | DNAJC24 (UniProt Q6P3W2) | -0.038
53 | DNAH10 (UniProt Q8IVF4) | 0

Row | Target | log2 fold change
54 | COQ8A (UniProt Q8NI60) | -0.009
55 | CNOT4 isoform 9 (UniProt O95628) | 0.014
56 | CKS1B (UniProt P61024) | -0.029
57 | DDB2 (UniProt Q92466) | 0.001
58 | DIAPH1 (UniProt O60610) | -0.007
59 | COQ9 (UniProt O75208) | 0.126
60 | DPY19L3 (UniProt Q6ZPD9) | 0.05
61 | CSNK1D (UniProt P48730) | -0.044
62 | DENND1B (UniProt Q6P3S1) | -0.036
63 | DOCK10 (UniProt Q96BY6) | -0.008
64 | DEF6 (UniProt Q9H4E7) | -0.005
65 | CNIH4 (UniProt Q9P003) | 0.064
66 | CLCN3 (UniProt P51790) | -0.076
67 | DIAPH1 (UniProt H9KV28) | -0.01
68 | CUEDC2 (UniProt Q9H467) | 0.001
69 | DNAH5 (UniProt Q8TE73) | 0.074
70 | CLASP2 (UniProt O75122) | 0.072
